Results on ten molecules are retold here after PubChem BioAssay (NCATS).

“And” between values parts separate entries of the source, which are not always exact repeats. Identical values can stand only once. Results filed as inconclusive are left out. The source made the active and inactive calls. Unless noted, calls come from the whole dose curve; as a rule, active = well fitted curve in the direction sought with a large enough effect; inconclusive = small, poorly fitted or top-dose-only effect, or another doubt; inactive = no such curve, though single readings can be large; an effect the other way counts as inactive or inconclusive. Bounds are passed on as bounds.

A short description of assay [1]: Cell Viability - Hek293 (AID 427;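 active = compounds whose dose-response curve shows a full or clear partial loss of cell viability, called from curve shape rather than a numeric limit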;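 note: potency is the fitted concentration of half-maximal effect; cells exposed to compound for 40 hours at 37 °C before reading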). Particulars: qHTS. A digest of the protocol:
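qHTS, human embryonic kidney (adenovirus-transformed) cells; 40 hr cpd, 37 °C; CellTiter-Glo ATP luminescence. Norm: DMSO = 0, 100 uM tamoxifen = 100% inhibition. Hill-fit AC50.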
For orientation: Quantitative high-throughput screening tests each substance at several concentrations.

For assay [2], the target named is Mitogen-activated protein kinase 10 (Mus musculus) (UniProt Q61831). Kind of assay: JNK3 AlphaScreen Assay (AID 530; active = well fitted curve in either direction with a large enough effect, not every such curve was filed as active;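 note: kinase came from lysate of stimulated human HepG2 cells; % is set by controls: 0 for no effect and ±100 for the full control effect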). Particulars: JNK3 lysate, c-Jun phosphorylation; series mostly up to 57.1 µM. A digest of the protocol: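 JNK3 came from HepG2 lysates pre-activated with IL-1beta and TNF-alpha and phosphorylated biotinylated GST-cJun (1-79) at 10 uM ATP, pH 7.6, room temperature. Compounds were titrated. AlphaScreen signal used anti-phospho-cJun (Ser73) antibody.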

Assay [3] is described as follows: Cell Viability - N2a (AID 540).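 Note: cells exposed to compound for 40 h at 37 °C; plate controls were DMSO alone for no effect and tamoxifen control for full effect; nearly all actives have a fitted effect of over 45% in size.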 Particulars: N2a mouse neuroblastoma cell viability; at 92.2 µM (top of the series). Put shortly:
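First, 1500 N2a cells per well incubate 5 hr at 37 °C; next, compounds are added and incubated 40 hr at 37 °C; finally CellTiter-Glo is added and luminescence read after 20 min, with AC50 derived by Hill modeling.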

Assay [4] in a line: MultiTox-Fluor Cytotoxicity Assay - LYMP1-001 - Dead Cells (AID 946). Particulars: LYMP1-001 lymphoblastoid cells, dead-cell protease fluorescence; series mostly up to 92.2 µM. A digest of the protocol:
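Seed 2500 LYMP1-001 cells/well, incubate 5 hr at 37 C; add compound, 16 hr at 37 C; add MultiTox-Fluor reagent, 60 min RT; read dead-cell fluorescence Ex/Em=485/520. Normalize to DMSO and 15 uM tetraoctylammonium bromide.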

Assay [5] is described as follows: Cell Viability - LYMP1-002 - Assay at 16 hr (AID 948).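 Note: 0% = DMSO alone and full effect = 92 µM tetraoctylammonium bromide.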 Particulars: LYMP1-002 lymphoblastoid cell viability; series mostly up to 92.2 µM. A digest of the protocol: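 Acute cytotoxicity is scored as a concentration-dependent fall in intracellular ATP in a human lymphoblastoid line (LYMP1-002) after 16 hr compound exposure at 37 C, measured by luciferase luminescence.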

The nature of assay [6]: MultiTox-Fluor Cytotoxicity Assay - LYMP1-003 - Dead Cells (AID 961). Note: nearly all actives have a fitted effect of over 70% in size. Particulars: LYMP1-003 lymphoblastoid cells, dead-cell protease fluorescence; series mostly up to 92.2 µM. Put shortly: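 LYMP1-003 lymphoblastoid, 2500 cells/well, 5 hr settle then 16 hr cpd at 37 C; MultiTox-Fluor reagent 60 min RT; Ex/Em 485/520 dead-cell signal; norm. DMSO = 0%, 15 uM tetraoctylammonium bromide = 100%; Hill AC50.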

Assay [7] can be described thus: MultiTox-Fluor Cytotoxicity Assay - LYMP1-003 - Live Cells (AID 962).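 Note: 0% = DMSO only and full loss = 92 µM tetraoctylammonium bromide; cytotoxic hits lower the live-cell protease signal.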 Particulars: LYMP1-003 lymphoblastoid cells, MultiTox-Fluor live-cell protease fluorescence; series mostly up to 92.2 µM. A digest of the protocol: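 Cells plated at 2500 per well and incubated 5 hr; compounds added and incubated 16 hr at 37 C; MultiTox-Fluor reagent added for 60 min at room temperature; fluorescence of liberated AFC measured at 405/510 nm.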

Assay [8] can be described thus: Cell Viability - LYMP1-003 - Assay at 24 hr (AID 963).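 Note: plate controls were DMSO only for no effect and tetraoctylammonium bromide positive control for full effect.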 Particulars: LYMP1-003 lymphoblastoid cell viability; series mostly up to 92.2 µM. A digest of the protocol:
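Acute toxicity in LYMP1-003 lymphoblastoid cells: 24 hr compound treatment at 37 C, ATP measured with CellTiter-Glo after 30 min at room temperature. AC50 derived by fitting the Hill equation to qHTS titrations.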

Assay [9] in a line: Cell Viability - LYMP2-005 (AID 967).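 Note: plate controls were DMSO only for no effect and 92 µM tetraoctylammonium bromide control for full effect.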 Particulars: LYMP2-005 lymphoblastoid cell viability; series mostly up to 92.2 µM. Put shortly:
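qHTS viability screen in LYMP2-005 cells: 24 h at 37 C with compound, ATP luminescence via CellTiter-Glo, AC50 from Hill curves.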

A short description of assay [10]: Cell Viability - LYMP2-015 (AID 971).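 Note: 0% = DMSO only and full effect = 92 µM tetraoctylammonium bromide; nearly all actives have a fitted effect of over 55% in size.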 Particulars: LYMP2-015 lymphoblastoid cell viability; series mostly up to 92.2 µM. Put shortly: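 Acute toxicity was scored as a concentration-dependent drop in intracellular ATP in lymphoblastoid cells after 24 hr compound exposure in complete medium. Detection used CellTiter-Glo luciferase luminescence.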
Assay [11] can be described thus: Cell Viability - LYMP2-025 (AID 976).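 Note: plate controls were DMSO only for no effect and tetraoctylammonium bromide control for full effect.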 Particulars: LYMP2-025 lymphoblastoid cell viability; series mostly up to 92.2 µM. A digest of the protocol:
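In qHTS format, LYMP2-025 lymphoblastoid cells in complete culture medium received compound for 24 hr; ATP-based CellTiter-Glo signal gave viability, with AC50 derived by Hill equation.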

Assay [12] in a line: Cell Viability - LYMP2-006 (AID 978).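 Note: cells exposed to compound for 24 hours; % is set by controls: 0 for no effect and ±100 for the full control effect; nearly all actives have a fitted effect of over 60% in size.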 Particulars: LYMP2-006 lymphoblastoid cell viability, qHTS; series mostly up to 92.2 µM. A digest of the protocol:
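Concentration-dependent loss of intracellular ATP in a human lymphoblastoid line after 24 hr treatment at 37 C was measured by CellTiter-Glo luminescence, with AC50 values obtained from standard Hill-equation modelling.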

Assay [13] can be described thus: Cell Viability - LYMP2-008 (AID 980). Note: % is set by controls: 0 for no effect and ±100 for the full control effect; nearly all actives have a fitted effect of over 60% in size. Particulars: LYMP2-008 lymphoblastoid cell viability, qHTS; series mostly up to 92.2 µM. Put shortly: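 Acute cytotoxicity is scored as concentration-dependent loss of cellular ATP in a human lymphoblastoid line after 24 hr treatment at 37 C. ATP is quantified by luciferase luminescence.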
Assay [14] in a line: Cell Viability - LYMP2-026 (AID 989). Note: % is set by controls: 0 for no effect and ±100 for the full control effect; nearly all actives have a fitted effect of over 50% in size. Particulars: LYMP2-026 lymphoblastoid cell viability, qHTS; series mostly up to 92.2 µM. Put shortly:
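Concentration-dependent loss of intracellular ATP in human lymphoblastoid cells after 24 hr at 37 C, quantified by luciferase luminescence. AC50 derived from standard Hill equation.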

Assay [15] is described as follows: Cell Viability - LYMP1-002 - Assay at 40 hr (AID 994).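 Note: 0% = DMSO only and full inhibition = 92 µM tetraoctylammonium bromide; nearly all actives have a fitted effect of over 60% in size.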 Particulars: LYMP1-002 lymphoblastoid cell viability; series mostly up to 92.2 µM. A digest of the protocol: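 Viability in the human lymphoblastoid line was measured as intracellular ATP via CellTiter-Glo after 40 hr compound exposure. Tetraoctylammonium bromide served as positive control.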
Assay [16] can be described thus: qHTS assay for small molecule agonists of retinoid X receptor alpha signaling (AID 588544). Particulars: HEK293T RXRa-UAS-bla, beta-lactamase reporter, 18 h; 530 nm emission.
The nature of assay [17]: qHTS assay for small molecule agonists of the antioxidant response element (ARE) signaling pathway measured by Nrf2-dependant transcriptional activity (AID 720636; active = well fitted curve in the direction sought with a large enough effect in the repeat runs; an effect the other way counts as inactive or inconclusive; note: % of control where 0% means no effect). Particulars: ARE-luc HepG2, Nrf2 luciferase reporter, 16 h; series mostly up to 92.4 µM. A digest of the protocol: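 ARE-luc HepG2 cells carrying an Nrf2-responsive luciferase reporter were plated in medium with 1% dialyzed FBS, left 6 hr at 37 C to attach, then exposed to compound for 16 hr. Luciferase luminescence was read after ONE-Glo addition.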

A short description of assay [18]: qHTS assay for small molecule agonists of the antioxidant response element (ARE) signaling pathway measured by Nrf2-dependant transcriptional activity - cell viability counter screen (AID 720653; active = well fitted curve in the direction sought with a large enough effect in the repeat runs; an effect the other way counts as inactive or inconclusive; note: % is set by controls: 0 for no effect and ±100 for the full control effect). Particulars: ARE-bla HepG2 viability, CellTiter-Glo ATP luminescence, 16 h; stronger effect = lower value. A digest of the protocol: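 ARE-bla HepG2 cells (2,000/well) rested 5 hrs at 37C/5% CO2, then exposed to compounds in DMSO for 16 hrs. Viability was read in the same wells as intracellular ATP by luminescence, 30 min at room temperature after reagent addition.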

Assay [19] in a line: qHTS assay for cell viability of HEK293 cells (AID 743288). Note: % is set by controls: 0 for no effect and ±100 for the full control effect; nearly all actives have a fitted effect of over 50% in size. Particulars: ATP luminescence (CellTiter-Glo), 18 h; max response: stronger effect = lower value. A digest of the protocol:
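The Tox21 protocol used parental HEK293 cells treated for 18 h at 37 C with compounds delivered by pintool; ATP-coupled luminescence after 30 min at room temperature gave viability.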

Assay [20] can be described thus: qHTS assay for cell viability of the p53RE-bla HCT-116 cell line (AID 743292). Note: % is set by controls: 0 for no effect and ±100 for the full control effect; nearly all actives have a fitted effect of over 55% in size. Particulars: p53RE-bla HCT-116 viability, ATP luminescence, 16 h; series mostly up to 95 µM. Put shortly:
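CellSensor p53RE-bla HCT-116 cells, 4,000/well, preincubated 5 h at 37 C, then exposed to compounds in DMSO for 16 h at 37 C. Viability read as CellTiter-Glo luminescence (intracellular ATP) after 30 min at room temperature.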

With `COc1ccc(N)cc1`, the Potency in [1] was > 92 µM (inactive). Also, the molecule was called inactive in assay [2] and in assay [17]. In assay [3], the activity change, negative = cytotoxicity was -29.2% (inactive) and -31.3% (inactive). The Potency entry in assay [4], in [5], in assay [6], in assay [7], in [8] and in [9] was “inactive” in each case. Besides, the Potency result in assay [10], in assay [11], in assay [12], in [13], in assay [14] and in assay [15] was “inactive” in each case. Moreover, in [20], the Potency entry is “inactive”. Further, the max response in assay [16] was 14.8% and 16.7%; in assay [18] it was 6.52% (inactive) and -14.8% (inactive); in assay [19], 2.27% (inactive) and -1.78% (inactive).

`CCCCOCCOP(=O)(OCCOCCCC)OCCOCCCC`: the Potency in assay [1] is > 92 µM (inactive). For the same molecule, the result in assay [2] and in [17] was inactive. The activity change, negative = cytotoxicity in assay [3] was -1.66% (inactive). Moreover, the Potency result in [4], in [5], in [6], in [7], in assay [8] and in assay [9] was “inactive” each time. The Potency entry in [10], in [11], in [12], in assay [13], in assay [14] and in assay [15] was “inactive” throughout. Besides, the Potency result in assay [20] is “inactive”. The max response in assay [16] is -10.8% and -2.33%; in assay [18], -2.06% (inactive) and 1.41% (inactive); in assay [19], -5.77% (inactive) and -12.8% (inactive).

`C=CC(=C)C`: the Potency in [1] is > 92 µM (inactive). The outcome in assay [2] and in [17] was inactive. Further, in assay [3], the activity change, negative = cytotoxicity was 4.7% (inactive). The Potency entry in [4], in [5], in assay [6], in assay [7], in assay [8] and in [9] was “inactive” throughout. Moreover, the Potency result in assay [10], in assay [11], in assay [12], in assay [13], in [14] and in [15] was “inactive” in each case. Moreover, the Potency result in assay [20] was “inactive”. Besides, the values for the max response in assay [16], in assay [18] and in assay [19] were 8.28%, -2.67% (inactive) and 2.66% (inactive), respectively.

Regarding `CCC[CH2][Sn]([Cl])([Cl])[Cl]`, the Potency in assay [1] is > 92 µM (inactive). Moreover, the call in [2] and in assay [17] was inactive. Also, the activity change, negative = cytotoxicity in [3] is 12.4% (inactive). The Potency result in assay [4], in [5], in [6], in assay [7], in [8] and in assay [9] was “inactive” throughout. Moreover, the Potency entry in assay [10], in [11], in [12], in [13], in assay [14] and in [15] was “inactive” each time. For the same molecule, the Potency result in assay [20] is “inactive”. The max response in assay [16] was -13.2% and -14.8%; in assay [18], -3.93% (inactive) and 8.73% (inactive); in assay [19] it was 9.1% (inactive) and -10.4% (inactive).

Turning to `CCN(CC)C(=O)N[C@H]1C=C2c3cccc4[nH]cc(c34)C[C@@H]2N(C)C1`, in assay [2], the molecule was classed as inactive.

Turning to `CC(Cl)Cl`, in [1], the Potency is > 92 µM (inactive). For the same molecule, the activity change, negative = cytotoxicity in assay [3] was -11.1% (inactive). Further, the Potency entry in assay [4], in [5], in [6], in assay [7], in assay [8] and in assay [9] was “inactive” throughout. For the same molecule, the Potency entry in [10], in [11], in assay [12], in assay [13], in assay [14] and in assay [15] was “inactive” each time. Also, the Potency entry in assay [20] was “inactive”. The values for the max response in assay [16], in assay [18] and in assay [19] were -6.24%, -2.99% (inactive) and -4.5% (inactive), respectively. In addition, the molecule was called inactive in assay [17].

Turning to `C[C@H](NC(C)(C)C)C(=O)c1cccc(Cl)c1`, in assay [2], the result was inactive.

On to `CCC[C@@](C)(COC(N)=O)COC(=O)NC(C)C`, for which, in [2], the molecule was classed as inactive.

Turning to `O=[N+]([O-])c1cccc2ccccc12`, in assay [1], the Potency was > 92 µM (inactive). Besides, the activity change, negative = cytotoxicity in assay [3] is 2.46% (inactive). Besides, the Potency entry in assay [4], in assay [5], in [6], in assay [7], in [8] and in assay [9] was “inactive” throughout. The Potency entry in assay [10], in assay [11], in assay [12], in [13], in [14] and in [15] was “inactive” throughout. In assay [20], the Potency result is “inactive”. The max response in assay [16] is -3.41% and -2.17%; in assay [18], 8.97% (inactive) and -15.3% (inactive); in assay [19], -12% (inactive) and 2.53% (inactive). Also, the result in assay [17] was inactive.

For the molecule `CN(C)C(=O)Oc1cc(OC(=O)N(C)C)cc([C@@H](O)CNC(C)(C)C)c1`, the result in assay [2] was inactive.
